In assay [1] the test system is Plasmodium falciparum Sir2 (PF13_0152, Sir2A). The assay can be described thus: pfSir2 binders on small-molecule microarrays, primary screen, biochemical, small-molecule microarray, 635 nm fluorescence (AID 1098).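 Further: score merges spot fluorescence intensity with its signal-to-noise ratio.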 The settings on record: small-molecule microarray binding, fluorescence 635 nm; higher = more signal.
Assay [2] in a line: small-molecule microarray binders of probe aDKK1, primary screen, biochemical, biotinylated probe, 635/667 nm fluorescence (AID 1099).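 Further: score merges 667nm spot fluorescence with signal to noise across triplicate slides.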 The settings on record: higher = more signal.
Assay [3] in a line: small-molecule microarray binders of probe aCHRDL2, primary screen, biochemical, biotinylated probe, 635/667 nm fluorescence (AID 1100). The settings on record: higher = more signal.
A short description of assay [4]: splicing luciferase reporter signal modulators, primary screen, spliceosome inhibition project, cell-based, HEK293, splice +/- reporter (AID 1101).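 Further: HEK293 cells carrying a splicing-competent luciferase reporter gene; test concentration not given here.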 The conditions noted are these: luminescence, 24 h, higher = more signal, called active from +8 up or from −8 down. On the technique in general: In a reporter assay the amount or activity of a reporter protein is the signal.

Assay [5] deals with Fibroblast growth factor 10 (Homo sapiens) (UniProt O15520). The assay can be described thus: FGF10 binders on small-molecule microarrays, primary screen, biochemical, small-molecule microarray, 635 nm fluorescence (AID 1102). The settings on record: FGF10 binding, fluorescence 635 nm, higher = more signal.
Assay [6] has as its system glycogen synthase kinase-3 (GSK3A per assay name; protocol says GSK3B). Briefly: GSK3 binders on small-molecule microarrays, primary screen, biochemical, small-molecule microarray, 635 nm fluorescence, GSK3A (AID 1103). Further: the record names both GSK3A and GSK3B. The conditions noted are these: small-molecule microarray binding, fluorescence 635 nm; higher = more signal.
For assay [7], the target named is Epidermal growth factor receptor (Homo sapiens) (UniProt P00533). The assay can be described thus: EGFR binders on small-molecule microarrays, primary screen, biochemical, small-molecule microarray, 635 nm fluorescence (AID 1104).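 Further: score merges 667 nm emission intensity with spot signal to noise over triplicate slides.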 The settings on record: EGFR binding, higher = more signal.
Assay [8] concerns the target Follistatin-related protein 3 (Homo sapiens) (UniProt O95633). Briefly: FSTL3 binders on small-molecule microarrays, primary screen, biochemical, small-molecule microarray, 635 nm fluorescence (AID 1105).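 Further: score merges emission near 667 nm and signal to noise per printed spot across three slides.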 The settings on record: FSTL3 binding, higher = more signal.
Assay [9] has as its target Dickkopf-related protein 1 (Homo sapiens) (UniProt O94907). Briefly: DKK1 binders on small-molecule microarrays, primary screen, biochemical, small-molecule microarray, 635 nm fluorescence scan (AID 1106).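 Further: score merges emission near 667 nm with signal to noise over three replicate slides.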 The conditions noted are these: DKK1 binding, higher = more signal.
In assay [10] the test system is Inhibin beta A chain (activin A). Briefly: INHBA (activin A) binders on microarrays, primary screen, biochemical, small-molecule microarray, 635 nm fluorescence scan (AID 1107).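 Further: mouse activin A protein probed at 4.33 µg/mL on printed slides; score merges bound-protein fluorescence near 667 nm with spot signal-to-noise.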 The conditions noted are these: small-molecule microarray binding, higher = more signal.
The test system of assay [11] is Human papillomavirus type 1a protein E7 (residues 44-93). The assay can be described thus: HPV1a E7 fragment binders on microarrays, primary screen, biochemical, small-molecule microarray, residues 44-93, 635 nm fluorescence (AID 1108).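 Further: E7 fragment applied at 1 µg/mL in TBST for 1 h at 4 C; score combines spot fluorescence with its signal to noise ratio.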 The conditions noted are these: small-molecule microarray binding, fluorescence 635 nm; higher = more signal.
The nature of assay [12]: modulators of HCV replicon luciferase signal, primary screen, HCV replication inhibitor project, Huh7 cells, luciferase reporter (AID 1109).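 Further: huh7 hepatoma cells harbouring a luciferase neomycin HCV replicon reporter; luciferase luminescence as measure of HCV replicon replication; test concentration not given here.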 The conditions noted are these: 48 h, higher = more signal. Background: In antiviral work, replicon cells carry a viral genome segment that copies itself.
Assay [13] concerns the target Left-right determination factor 2 (Homo sapiens) (UniProt O00292). The assay can be described thus: LEFTY2 binders on small-molecule microarrays, primary screen, biochemical, small-molecule microarray, 635 nm fluorescence scan (AID 1110). The conditions noted are these: LEFTY2 binding, higher = more signal.
The target in assay [14] is Calmodulin-1 (Homo sapiens) (UniProt P0DP23). Briefly: CALM1 binders on microarrays, EGTA buffer, profiling panel, biochemical, small-molecule microarray, Cy5-labelled CALM1 (AID 1111).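 Further: labelled calmodulin applied in Tris saline Tween buffer holding calcium plus EGTA and DTT.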 The conditions noted are these: Cy5-CALM1 binding fluorescence, higher = more signal.
For assay [15] the target is unchanged. Briefly: calcium-bound CALM1 binders on microarrays, profiling panel, artefact control for SMM control-protein annotation, biochemical, small-molecule microarray, Cy5-labelled CALM1, plus calcium (AID 1112).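 Further: score merges spot fluorescence with signal to noise from triplicate slides.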 The settings on record: Cy5-CALM1 binding fluorescence, higher = more signal.
The nature of assay [16]: small-molecule microarray binders of probe aWnt5a, primary screen, biochemical, biotinylated probe, 635/667 nm fluorescence (AID 1113).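 Further: score merges 667 nm fluorescence intensity with signal-to-noise per printed feature.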 The settings on record: higher = more signal.
Assay [17] in a line: small-molecule microarray binders of probe aShh, primary screen, biochemical, biotinylated probe, 635/667 nm fluorescence (AID 1114).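 Further: probe is biotin-labelled aShh protein from a stem cell growth factor screen; measures binding of labelled protein to compounds printed on the slide; score merges feature fluorescence at 667 nm with signal-to-noise.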 The settings on record: higher = more signal.
A short description of assay [18]: small-molecule microarray binders of probe aNog, primary screen, biochemical, biotinylated probe, 635/667 nm fluorescence (AID 1115).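 Further: probe is biotinylated aNog protein used at 0.15 µg/mL for 1 h at 4 C; z-score combines 667 nm fluorescence of each spot with its signal to noise.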 The conditions noted are these: higher = more signal.
Assay [19] has as its target Torsin-1A-interacting protein 1 (Homo sapiens) (UniProt Q5JTV8). The assay can be described thus: LAP1 binders from COS7 cell lysate, primary screen, small-molecule microarray, 635/667 nm fluorescence (AID 1116). The settings on record: COS7-hLAP1 lysate binding, 635 nm fluorescence, higher = more signal.
Assay [20] deals with Alpha-bungarotoxin (Bungarus multicinctus) (UniProt P60615). Briefly: alpha-bungarotoxin binders on microarray, profiling panel, artefact control for SMM control protein annotation, biochemical, small-molecule microarray, Alexa647 label, 635/667 nm fluorescence (AID 1117). The settings on record: alpha-BTX-A647 binding fluorescence, higher = more signal.

Activity calls are given as the source filed them.

Fibroblast growth factor 10 (Homo sapiens), sequence (O15520 whole entry, looked up): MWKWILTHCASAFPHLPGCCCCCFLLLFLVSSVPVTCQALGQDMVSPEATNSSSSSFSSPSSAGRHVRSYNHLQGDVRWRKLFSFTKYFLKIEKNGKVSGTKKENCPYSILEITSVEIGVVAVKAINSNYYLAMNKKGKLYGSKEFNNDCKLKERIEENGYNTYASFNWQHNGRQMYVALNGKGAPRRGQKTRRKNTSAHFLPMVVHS
Epidermal growth factor receptor (Homo sapiens), sequence (P00533 whole entry, looked up): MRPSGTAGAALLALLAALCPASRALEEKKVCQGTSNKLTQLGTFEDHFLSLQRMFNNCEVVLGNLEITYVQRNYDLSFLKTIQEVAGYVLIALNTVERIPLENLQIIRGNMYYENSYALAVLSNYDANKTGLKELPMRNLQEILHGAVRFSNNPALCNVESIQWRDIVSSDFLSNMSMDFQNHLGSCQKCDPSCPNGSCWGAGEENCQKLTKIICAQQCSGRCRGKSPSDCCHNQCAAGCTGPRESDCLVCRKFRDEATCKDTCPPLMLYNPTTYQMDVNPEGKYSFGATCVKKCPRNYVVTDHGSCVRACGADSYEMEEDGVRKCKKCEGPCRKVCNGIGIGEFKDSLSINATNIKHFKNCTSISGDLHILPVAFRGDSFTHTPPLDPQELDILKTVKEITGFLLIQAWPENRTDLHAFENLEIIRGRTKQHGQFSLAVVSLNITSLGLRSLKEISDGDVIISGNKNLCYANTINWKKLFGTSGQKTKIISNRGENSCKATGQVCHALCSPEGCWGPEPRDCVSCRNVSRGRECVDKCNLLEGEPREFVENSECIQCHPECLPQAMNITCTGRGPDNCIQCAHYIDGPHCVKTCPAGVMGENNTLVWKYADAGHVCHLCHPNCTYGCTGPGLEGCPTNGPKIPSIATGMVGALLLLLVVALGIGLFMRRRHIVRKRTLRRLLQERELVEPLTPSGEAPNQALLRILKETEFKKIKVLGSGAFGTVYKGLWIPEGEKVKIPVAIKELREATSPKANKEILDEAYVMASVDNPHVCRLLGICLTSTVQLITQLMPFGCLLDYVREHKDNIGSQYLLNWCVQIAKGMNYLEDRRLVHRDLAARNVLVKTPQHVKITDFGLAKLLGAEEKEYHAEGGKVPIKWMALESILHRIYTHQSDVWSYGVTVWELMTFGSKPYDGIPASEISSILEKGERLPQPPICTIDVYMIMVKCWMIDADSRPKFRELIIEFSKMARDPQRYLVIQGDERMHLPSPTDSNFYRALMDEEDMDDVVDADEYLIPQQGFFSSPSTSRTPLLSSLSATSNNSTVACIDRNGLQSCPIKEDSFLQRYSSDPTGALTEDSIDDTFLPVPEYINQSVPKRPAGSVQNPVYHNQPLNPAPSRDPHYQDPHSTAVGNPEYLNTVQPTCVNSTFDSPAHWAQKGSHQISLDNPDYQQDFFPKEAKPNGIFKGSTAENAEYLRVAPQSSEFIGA
Dickkopf-related protein 1 (Homo sapiens), sequence (O94907 whole entry, looked up): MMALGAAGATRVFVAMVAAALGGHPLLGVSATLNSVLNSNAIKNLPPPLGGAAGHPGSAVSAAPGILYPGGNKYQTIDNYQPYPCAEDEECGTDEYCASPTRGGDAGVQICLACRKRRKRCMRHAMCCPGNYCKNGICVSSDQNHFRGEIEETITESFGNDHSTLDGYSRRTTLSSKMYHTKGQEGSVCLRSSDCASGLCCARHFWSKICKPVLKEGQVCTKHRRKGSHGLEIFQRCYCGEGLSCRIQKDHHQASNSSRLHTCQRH
Follistatin-related protein 3 (Homo sapiens), sequence (O95633 whole entry, looked up): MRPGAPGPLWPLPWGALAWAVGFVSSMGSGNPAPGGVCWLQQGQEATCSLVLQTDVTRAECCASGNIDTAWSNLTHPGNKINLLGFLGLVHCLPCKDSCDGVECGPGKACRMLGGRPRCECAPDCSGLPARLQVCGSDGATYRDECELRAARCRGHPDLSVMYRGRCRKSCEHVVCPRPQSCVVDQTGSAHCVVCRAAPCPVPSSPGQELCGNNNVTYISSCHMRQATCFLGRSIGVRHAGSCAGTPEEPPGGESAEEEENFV
Left-right determination factor 2 (Homo sapiens), sequence (O00292 whole entry, looked up): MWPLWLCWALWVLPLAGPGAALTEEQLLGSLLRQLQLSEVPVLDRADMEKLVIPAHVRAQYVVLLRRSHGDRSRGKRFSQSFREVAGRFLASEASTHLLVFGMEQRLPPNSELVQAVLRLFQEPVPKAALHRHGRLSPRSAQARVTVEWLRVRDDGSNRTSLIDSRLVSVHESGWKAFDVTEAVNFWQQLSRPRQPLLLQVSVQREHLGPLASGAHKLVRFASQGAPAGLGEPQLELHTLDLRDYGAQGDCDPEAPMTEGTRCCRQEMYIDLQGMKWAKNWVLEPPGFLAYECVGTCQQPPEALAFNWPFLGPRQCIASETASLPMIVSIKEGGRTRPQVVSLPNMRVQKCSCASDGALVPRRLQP
Alpha-bungarotoxin (Bungarus multicinctus), sequence (P60615 whole entry, looked up): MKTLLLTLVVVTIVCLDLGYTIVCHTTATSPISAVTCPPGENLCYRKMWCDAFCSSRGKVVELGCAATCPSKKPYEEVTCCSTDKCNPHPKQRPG
Torsin-1A-interacting protein 1 (Homo sapiens), sequence (Q5JTV8 whole entry, looked up): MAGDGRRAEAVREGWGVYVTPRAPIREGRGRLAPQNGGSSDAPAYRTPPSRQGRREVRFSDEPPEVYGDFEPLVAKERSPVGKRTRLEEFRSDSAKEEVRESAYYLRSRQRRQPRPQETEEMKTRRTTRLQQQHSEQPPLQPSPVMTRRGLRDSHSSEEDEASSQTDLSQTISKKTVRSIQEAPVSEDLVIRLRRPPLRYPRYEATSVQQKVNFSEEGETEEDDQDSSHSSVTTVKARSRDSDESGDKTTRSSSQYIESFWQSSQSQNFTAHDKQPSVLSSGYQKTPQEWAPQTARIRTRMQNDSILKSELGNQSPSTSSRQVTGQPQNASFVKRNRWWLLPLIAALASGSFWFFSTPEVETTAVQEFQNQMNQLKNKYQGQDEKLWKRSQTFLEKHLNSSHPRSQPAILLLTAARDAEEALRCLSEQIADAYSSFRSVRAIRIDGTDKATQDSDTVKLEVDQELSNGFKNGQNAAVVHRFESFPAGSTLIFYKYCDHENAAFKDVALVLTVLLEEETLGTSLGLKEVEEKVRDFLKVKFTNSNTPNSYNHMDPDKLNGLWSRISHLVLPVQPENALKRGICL

With `C#CCCCON=C1C[C@@H](O)[C@@H](O)[C@@H]2[C@@H]3C(=O)N(C[C@@H]4CCCO4)C(=O)[C@@H]3CC[C@H]12`, the composite z-score in assay [1] is 0.407; in assay [2] it was -0.201; in assay [3] it was -0.346; in assay [5], 0.331; in [6] it was 0.444; in [7], 0.451. Besides, the composite z-score in assay [8] was 0.457; in assay [9] it was 0.481; in assay [10] it was -0.0374; in [11] it was 0.592; in [13], 0.397; in assay [14] it was 0.256. Also, the composite z-score was -0.0973 in assay [15]; -0.096 in [16]; -0.2 in assay [17]; -0.462 in assay [18]; 0.742 in assay [19]; 0.355 in [20]. In addition, the z-score in [4] was 0.44 (inactive); in [12], 0.403.

`COC(=O)CC=C[C@@H](C)[C@@H](C=NOC[C@@H](C)[C@H](OCc1ccccc1)C(C)C)OC`: the composite z-score in assay [1] is 0.161; in [2], -0.325; in [3], -0.208; in [5], 0.286; in assay [6], 0.103; in [7], 0.146. The composite z-score is 0.102 in assay [8]; 0.426 in [9]; -0.283 in assay [10]; 0.281 in assay [11]; 0.364 in assay [13]; -0.481 in assay [14]. Besides, the composite z-score in assay [15] was -0.79; in assay [16] it was -0.096; in assay [17], -0.19; in assay [18] it was -0.116; in [19], -0.062; in [20], 0.215. The z-score in [4] was -0.201 (inactive); in assay [12], -0.759.

For the molecule `CC(=O)OC[C@H]1O[C@@H](ON=C2[C@H]3CCn4c(=O)n(-c5ccccc5)c(=O)n4[C@H]3[C@H](O)[C@@H]3O[C@H]23)[C@H](OC(C)=O)[C@@H](OC(C)=O)[C@@H]1OC(C)=O`, the composite z-score is 0.242 in assay [1]; -0.425 in assay [2]; -0.43 in assay [3]; 0.614 in [5]; 0.913 in assay [6]; 0.519 in assay [7]. Also, the composite z-score was 0.387 in assay [8]; 0.731 in assay [9]; -0.1 in [10]; 1.08 in assay [11]; 0.664 in [13]; -0.0898 in [14]. Also, the composite z-score in [15] is -0.268; in assay [16] it was -0.101; in [17] it was 0.0902; in assay [18] it was -0.0563; in assay [19], 0.479; in assay [20], 0.393. Further, the z-score in assay [4] was 0.764 (inactive); in [12], -3.07.

Regarding `COCC#Cc1ccc([C@@H]2N[C@H](C(=O)O)CC[C@H]2C)cc1`, the composite z-score in assay [1] was -0.331; in [2], 0.159; in [3] it was -0.0016; in assay [5], 0.129; in [6], 0.223; in assay [7], 0.362. The composite z-score was 0.246 in assay [8]; 0.302 in [9]; 0.784 in assay [10]; -0.216 in [11]; 0.794 in assay [13]; -0.292 in assay [14]. In addition, the composite z-score in assay [15] was 0; in [16], -0.224; in [17] it was -0.117; in assay [18] it was -0.186; in assay [19] it was -0.416; in assay [20] it was 0.0645. Besides, the z-score was -1.63 (inactive) in assay [4] and 0.958 in assay [12].

Turning to `CSCC[C@@H]1NC(=O)CC=C[C@@H](C)COC(=O)[C@H](C)COC1=O`, the composite z-score was 0.926 in assay [1]; -0.641 in [2]; -2.03 in assay [3]; 1.49 in assay [5]; 0.781 in assay [6]; 1.67 in assay [7]. For the same molecule, the composite z-score in assay [8] is 1.23; in [9], 2.31; in [10], -2.83; in assay [11], -1.63; in [13], 1.71; in [14] it was -2.28. Further, the composite z-score in assay [15] was -3.17; in [16], -0.286; in assay [17], -0.0035; in assay [18], -0.321; in [19], 0.443; in [20], -1.96. In addition, the z-score is -0.841 (inactive) in assay [4] and 0.894 in [12].

Regarding `COc1ccc(O[C@H]2C=C[C@@H](c3ccccc3)O[C@@H]2COC(=O)NCc2cccc3ccccc23)cc1`, the composite z-score in assay [1] is -0.101; in assay [2] it was 0.0187; in assay [3], 0.173; in assay [5] it was 0.0748; in assay [6], -0.131; in assay [7] it was -0.168. For the same molecule, the composite z-score is 0.1 in [8]; 0.269 in [9]; 0.763 in assay [10]; 0.125 in [11]; -0.0808 in [13]; -0.413 in assay [14]. Further, the composite z-score was -0.329 in [15]; -0.104 in assay [16]; 0.23 in [17]; -0.116 in assay [18]; 0.469 in assay [19]; 0.33 in assay [20]. Also, the z-score in assay [4] was -0.134 (inactive); in [12], -2.19.
